The values that follow come from PMC5700166.

Assay in all cases: protein-binding microarray (PBM); PBM: ~300 nM protein, 6 mM HEPES pH 7.8, 80 mM KCl, 0.5 mM EDTA, 0.5 mM EGTA, 6% glycerol, 35 ng/ul poly-dIdC, 1% milk, 1 h, room temperature; Ap Aiptasia and Nv Nematostella (sea anemones) / Co Capsaspora / Aq Amphimedon (sponge) / Dm Drosophila / Hu human; RHD is the Rel homology domain; high values mean tight binding
Details in all cases: dsDNA, one strand shown

In experiment [1] the target is T1, GST-Ap-NF-kB RHD (Exaiptasia pallida (Aiptasia), UniProt A0A913YAJ5 2-422).
T1 sequence: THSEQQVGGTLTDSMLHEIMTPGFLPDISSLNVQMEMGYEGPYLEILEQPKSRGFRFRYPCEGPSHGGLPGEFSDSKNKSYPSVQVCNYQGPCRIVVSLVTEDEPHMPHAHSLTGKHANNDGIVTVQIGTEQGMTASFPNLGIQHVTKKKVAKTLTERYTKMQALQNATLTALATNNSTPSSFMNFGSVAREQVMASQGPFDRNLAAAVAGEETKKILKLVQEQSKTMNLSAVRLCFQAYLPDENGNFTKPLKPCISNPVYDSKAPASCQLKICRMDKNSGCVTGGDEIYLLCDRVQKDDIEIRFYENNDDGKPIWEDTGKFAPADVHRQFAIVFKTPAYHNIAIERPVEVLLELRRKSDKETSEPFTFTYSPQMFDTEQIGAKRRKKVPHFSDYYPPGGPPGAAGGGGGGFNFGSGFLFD

The target of experiment [2] is T2, GST-Nv-NF-kB (Cys allele) (Nematostella vectensis, UniProt E5G601 2-411).
T2 sequence: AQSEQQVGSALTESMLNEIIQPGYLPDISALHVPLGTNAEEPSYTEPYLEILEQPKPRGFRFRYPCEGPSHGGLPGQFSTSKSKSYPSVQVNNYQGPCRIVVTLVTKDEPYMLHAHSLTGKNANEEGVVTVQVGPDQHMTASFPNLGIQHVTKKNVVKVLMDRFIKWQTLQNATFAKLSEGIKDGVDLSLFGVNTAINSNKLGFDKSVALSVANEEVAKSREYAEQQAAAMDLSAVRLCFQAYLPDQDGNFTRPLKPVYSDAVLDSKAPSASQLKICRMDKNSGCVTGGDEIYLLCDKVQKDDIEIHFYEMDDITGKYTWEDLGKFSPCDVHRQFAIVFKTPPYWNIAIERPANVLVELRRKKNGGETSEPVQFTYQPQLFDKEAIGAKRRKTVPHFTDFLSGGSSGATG

In experiment [3] the target is T3, GST-Nv-NF-kB (Ser allele) (Nematostella vectensis, UniProt A7UNT2 2-411).
T3 sequence: T2 sequence with Q21R, C66S, S207N, E215Q, V217A, E225K, A268E, D399E

Experiment [4] deals with T4, GST-Co-NF-kB (Capsaspora owczarzaki, UniProt F1ARL5 200-546).
T4 sequence: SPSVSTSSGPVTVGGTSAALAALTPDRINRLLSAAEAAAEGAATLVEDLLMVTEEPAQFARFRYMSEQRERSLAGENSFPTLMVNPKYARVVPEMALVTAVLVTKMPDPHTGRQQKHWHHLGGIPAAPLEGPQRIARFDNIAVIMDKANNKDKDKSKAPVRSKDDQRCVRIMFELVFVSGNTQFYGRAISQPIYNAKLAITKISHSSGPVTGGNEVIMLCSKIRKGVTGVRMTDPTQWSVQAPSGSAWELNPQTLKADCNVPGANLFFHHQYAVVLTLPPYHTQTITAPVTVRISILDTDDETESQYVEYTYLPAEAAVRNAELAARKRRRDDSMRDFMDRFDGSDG

For experiment [5], the target named is T5, GST-Dm-Relish (Drosophila melanogaster, UniProt Q94527 99-473).
T5 sequence: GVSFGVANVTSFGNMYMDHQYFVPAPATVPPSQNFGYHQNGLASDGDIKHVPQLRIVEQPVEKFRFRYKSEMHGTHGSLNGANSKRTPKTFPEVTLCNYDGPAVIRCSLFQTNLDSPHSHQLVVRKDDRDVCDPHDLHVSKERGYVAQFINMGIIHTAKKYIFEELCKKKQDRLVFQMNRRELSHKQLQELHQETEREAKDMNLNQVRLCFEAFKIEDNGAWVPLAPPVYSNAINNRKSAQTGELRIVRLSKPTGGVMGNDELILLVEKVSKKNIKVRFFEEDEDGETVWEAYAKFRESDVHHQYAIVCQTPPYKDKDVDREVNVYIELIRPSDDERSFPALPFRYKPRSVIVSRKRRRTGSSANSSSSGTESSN

Experiment [6] has as its target T6, GST-Aq-NF-kB (Amphimedon queenslandica, UniProt A9Y5G7 2-389).
T6 sequence: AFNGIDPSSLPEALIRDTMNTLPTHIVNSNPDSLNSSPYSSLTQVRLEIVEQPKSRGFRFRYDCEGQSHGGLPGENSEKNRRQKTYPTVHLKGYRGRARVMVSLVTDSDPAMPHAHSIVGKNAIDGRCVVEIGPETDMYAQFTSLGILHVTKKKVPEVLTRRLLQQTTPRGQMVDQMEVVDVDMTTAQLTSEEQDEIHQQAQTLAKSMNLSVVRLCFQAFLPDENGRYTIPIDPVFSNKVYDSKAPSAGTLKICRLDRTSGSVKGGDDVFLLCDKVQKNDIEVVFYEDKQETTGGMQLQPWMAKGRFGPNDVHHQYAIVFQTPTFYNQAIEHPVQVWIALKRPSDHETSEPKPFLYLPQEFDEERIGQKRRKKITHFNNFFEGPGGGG

Experiment [7] has as its target GST-Hu-p50 (Homo sapiens, UniProt P19838 7-356).

Residue numbers refer to the chain shown, from its start.

Chain of GST-Hu-p50 (P19838 7-356): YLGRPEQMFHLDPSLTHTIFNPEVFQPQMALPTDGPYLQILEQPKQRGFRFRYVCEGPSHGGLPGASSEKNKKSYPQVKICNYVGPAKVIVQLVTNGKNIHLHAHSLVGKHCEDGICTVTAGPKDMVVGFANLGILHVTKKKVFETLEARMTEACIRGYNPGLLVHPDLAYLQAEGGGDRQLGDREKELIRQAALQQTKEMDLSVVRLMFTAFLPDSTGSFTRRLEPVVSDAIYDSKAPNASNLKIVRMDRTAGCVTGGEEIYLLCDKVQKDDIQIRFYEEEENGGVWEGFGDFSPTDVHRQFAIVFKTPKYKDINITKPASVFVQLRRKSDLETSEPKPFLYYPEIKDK

Take “CCGATTAACATCACGGGGGATTCTGATGTTAATCGGGTCTTGATTCGCTTGACGCTGCTG”: the binding signal in experiment [1] amounted to 8.95 z-score; in experiment [2], 7.68 z-score; in experiment [3], 8.48 z-score; in experiment [4], 7.06 z-score; in experiment [5], 7.96 z-score; in experiment [6] it was 6.51 z-score. The same sequence displayed a binding signal in experiment [7] of 7.01 z-score.
As for “CCGATTAACATCAGGGGGATCCATGATGTTAATCGGGTCTTGATTCGCTTGACGCTGCTG”, the binding signal in experiment [1] amounted to 7.42 z-score; in experiment [2], 5.12 z-score; in experiment [3], 6.25 z-score; in experiment [4] it was 4.25 z-score; in experiment [5] it was 7.45 z-score; in experiment [6], 5.46 z-score. This sequence also gave a binding signal in experiment [7] of 5.74 z-score.
As for “CCGATTAACATCAGGGGGGTAACTGATGTTAATCGGGTCTTGATTCGCTTGACGCTGCTG”, the binding signal in experiment [1] turned out to be 5.83 z-score; in experiment [2], 4.16 z-score; in experiment [3], 4.34 z-score; in experiment [4], 6.37 z-score; in experiment [5] it was 4.31 z-score; in experiment [6], 4.37 z-score. In experiment [7], this sequence registered a binding signal of 4.07 z-score.
As to “CCGATTAACATCAGGGAAGACCCTGATGTTAATCGGGTCTTGATTCGCTTGACGCTGCTG”, the binding signal in experiment [1] amounted to 4.49 z-score; in experiment [2] it was 5.72 z-score; in experiment [3], 3.5 z-score; in experiment [4] it was 1.33 z-score; in experiment [5] it was 7.97 z-score; in experiment [6], 7.06 z-score. Moreover, in experiment [7], the binding signal amounted to 3.16 z-score.
For “CCGATTAACATCAAGGGGGAGATTGATGTTAATCGGGTCTTGATTCGCTTGACGCTGCTG”, the binding signal is 6.99 z-score in experiment [1]; 6.09 z-score in experiment [2]; 7.57 z-score in experiment [3]; 7.21 z-score in experiment [4]; 3.01 z-score in experiment [5]; 5.27 z-score in experiment [6]. Further, the binding signal in experiment [7] stood at 7.18 z-score.
With “CCGATTAACATCAAGGGGGGATGTGATGTTAATCGGGTCTTGATTCGCTTGACGCTGCTG”, the binding signal in experiment [1] turned out to be 5.69 z-score; in experiment [2], 4.01 z-score; in experiment [3], 5.38 z-score; in experiment [4] it was 4.75 z-score; in experiment [5] it was 4.07 z-score; in experiment [6] it was 4.34 z-score. For the same sequence, the binding signal in experiment [7] came out at 4.32 z-score.
As for “CCGATTAACATCACCCACCCCCCTGATGTTAATCGGGTCTTGATTCGCTTGACGCTGCTG”, the binding signal in experiment [1] was determined as 3.58 z-score; in experiment [2], 2.85 z-score; in experiment [3] it was 4.5 z-score; in experiment [4], 3.74 z-score; in experiment [5] it was 4.19 z-score; in experiment [6], 3.84 z-score. In experiment [7], the binding signal was 3.99 z-score.
In the case of “CCGATTAACATCAGAATTCCCGATGATGTTAATCGGGTCTTGATTCGCTTGACGCTGCTG”, the binding signal was 3.78 z-score in experiment [1]; 4.69 z-score in experiment [2]; 4.3 z-score in experiment [3]; 3.92 z-score in experiment [4]; 2.59 z-score in experiment [5]; 3.28 z-score in experiment [6]. The sequence also showed a binding signal in experiment [7] of 3.21 z-score.
As to “CCGATTAACATCAAAAAGTCCCTTGATGTTAATCGGGTCTTGATTCGCTTGACGCTGCTG”, the binding signal worked out at 7.48 z-score in experiment [1]; 10.3 z-score in experiment [2]; 9.76 z-score in experiment [3]; 1.63 z-score in experiment [4]; 8.86 z-score in experiment [5]; 8.25 z-score in experiment [6]. In experiment [7], this sequence had a binding signal of 6.97 z-score.
As for “CCGATTAACATCACCGGGAATTCTGATGTTAATCGGGTCTTGATTCGCTTGACGCTGCTG”, the binding signal in experiment [1] was determined as 4.62 z-score; in experiment [2], 5.1 z-score; in experiment [3], 4.74 z-score; in experiment [4], 5.5 z-score; in experiment [5], 4.57 z-score; in experiment [6] it was 4.34 z-score. In experiment [7], this sequence registered a binding signal of 4.01 z-score.
Turning to “CCGATTAACATCAGGGGGGTAAATGATGTTAATCGGGTCTTGATTCGCTTGACGCTGCTG”, the binding signal in experiment [1] was determined as 4.89 z-score; in experiment [2] it was 4.22 z-score; in experiment [3] it was 4.83 z-score; in experiment [4], 7.69 z-score; in experiment [5], 4.17 z-score; in experiment [6] it was 4.53 z-score. This sequence registered a binding signal in experiment [7] of 4.35 z-score.
As for “CCGATTAACATCAGCACTCCCCCTGATGTTAATCGGGTCTTGATTCGCTTGACGCTGCTG”, the binding signal in experiment [1] stood at 5.42 z-score; in experiment [2], 4.35 z-score; in experiment [3], 4.91 z-score; in experiment [4] it was 3.89 z-score; in experiment [5], 2.23 z-score; in experiment [6], 3.99 z-score. In addition, the binding signal in experiment [7] was 5.21 z-score.
